About 2,000 (36%) of roughly 5,500 compounds were called active. Another 18% or so got no clear call; they are omitted. Rule as the data show it: active = normalized growth mostly below about 0.91 (no sharp cut-off); inconclusive = no clear call, values can overlap the other calls; inactive = mostly above about 0.92. This is one part of the list.
Test: chemical genetic growth profiling, strain panel (AID 1159580);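 also: tested at 20 µM; growth read once vehicle control cultures reached saturation at 30 °C; 1 = growth at the plate median or of vehicle wells; lower values mean less growth of the strain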
Conditions: growth OD

Measured: normalized growth

Nc1ccc(C(=O)NCC(=O)O)cc1
inactive: S. cerevisiae deletion strains, locus YKL009W, strain mrt4, hits give low values 1.02 | S. cerevisiae deletion strains, locus YKL068W, hits give low values 1 | S. cerevisiae deletion strains, locus YKL085W, strain MDH1 (second series), hits give low values 1.01 | S. cerevisiae deletion strains, locus YKL085W, strain MDH1, hits give low values 1.01 | S. cerevisiae deletion strains, locus YKL160W, strain elf1, hits give low values 1.04 | S. cerevisiae deletion strains, locus YKL190W, strain CNB1, hits give low values 1 | S. cerevisiae deletion strains, locus YKR001C, strain vps1, hits give low values 1.02 | S. cerevisiae deletion strains, locus YKR026C, strain gcn3, hits give low values 1.01 | S. cerevisiae deletion strains, locus YKR091W, strain srl3, hits give low values 0.999 | S. cerevisiae deletion strains, locus YLL001W, strain dnm1, hits give low values 1 | S. cerevisiae deletion strains, locus YLL026W, hits give low values 0.997 | S. cerevisiae deletion strains, locus YLL041C, strain sdh2, hits give low values 1.01 | S. cerevisiae deletion strains, locus YLR027C, strain aat2, hits give low values 1.03 | S. cerevisiae deletion strains, locus YLR039C, strain RIC1, hits give low values 1.01 | S. cerevisiae deletion strains, locus YLR058C, strain SHM2, hits give low values 0.998 | S. cerevisiae deletion strains, locus YLR102C, strain apc9, hits give low values 1.02 | S. cerevisiae deletion strains, locus YLR113W, strain HOG1, hits give low values 0.937 | S. cerevisiae deletion strains, locus YLR221C, strain rsa3, hits give low values 1 | S. cerevisiae deletion strains, locus YLR258W, strain gsy2, hits give low values 1.03 | S. cerevisiae deletion strains, locus YLR262C, strain YPT6 (second series), hits give low values 1.02 | S. cerevisiae deletion strains, locus YLR262C, strain YPT6, hits give low values 1.04 | S. cerevisiae deletion strains, locus YLR268W, strain sec22, hits give low values 1.02 | S. cerevisiae deletion strains, locus YLR320W, strain mms22, hits give low values 1.01 | S. cerevisiae deletion strains, locus YLR330W, strain CHS5, hits give low values 1.01 | S. cerevisiae deletion strains, locus YLR342W, strain FKS1 (second series), hits give low values 0.987 | S. cerevisiae deletion strains, locus YLR342W, strain FKS1, hits give low values 1.02 | S. cerevisiae deletion strains, locus YLR357W, strain rsc2, hits give low values 1.07 | S. cerevisiae deletion strains, locus YLR370C, strain arc18, hits give low values 1.01 | S. cerevisiae deletion strains, locus YLR371W, strain rom2, hits give low values 1 | S. cerevisiae deletion strains, locus YLR384C, strain iki3, hits give low values 1.02 | S. cerevisiae deletion strains, locus YLR418C, strain cdc73, hits give low values 1.04 | S. cerevisiae deletion strains, locus YML016C, strain PPZ1, hits give low values 1 | S. cerevisiae deletion strains, locus YML032C, strain rad52, hits give low values 1.01 | S. cerevisiae deletion strains, locus YML120C, strain ndi1, hits give low values 1 | S. cerevisiae deletion strains, locus YML124C, strain tub3, hits give low values 1.01 | S. cerevisiae deletion strains, locus YMR058W, strain fet3, hits give low values 1.01 | S. cerevisiae deletion strains, locus YMR078C, strain ctf18, hits give low values 1.02 | S. cerevisiae deletion strains, locus YMR125W, strain sto1, hits give low values 1.02 | S. cerevisiae deletion strains, locus YMR129W, hits give low values 1.02 | S. cerevisiae deletion strains, locus YMR205C, strain PFK2, hits give low values 1.03 | S. cerevisiae deletion strains, locus YMR223W, strain ubp8, hits give low values 1.01 | S. cerevisiae deletion strains, locus YMR231W, strain pep5, hits give low values 1.02 | S. cerevisiae deletion strains, locus YMR263W, strain SAP30, hits give low values 1 | S. cerevisiae deletion strains, locus YMR307W, strain GAS1, hits give low values 1.03 | S. cerevisiae deletion strains, locus YNL067W, strain RPL9B, hits give low values 0.99 | S. cerevisiae deletion strains, locus YNL071W, strain lat1, hits give low values 1.03 | S. cerevisiae deletion strains, locus YNL153C, strain GIM3, hits give low values 0.973 | S. cerevisiae deletion strains, locus YNL183C, strain NPR1, hits give low values 0.908 | S. cerevisiae deletion strains, locus YNL209W, strain ssb2, hits give low values 1.01 | S. cerevisiae deletion strains, locus YNL233W, strain BNI4, hits give low values 0.986 | S. cerevisiae deletion strains, locus YNL248C, strain rpa49, hits give low values 1.02 | S. cerevisiae deletion strains, locus YNL250W, strain rad50, hits give low values 1.01 | S. cerevisiae deletion strains, locus YNL271C, strain bni1, hits give low values 1.02 | S. cerevisiae deletion strains, locus YNL298W, strain CLA4, hits give low values 1.03 | S. cerevisiae deletion strains, locus YNL307C, strain MCK1, hits give low values 1.02 | S. cerevisiae deletion strains, locus YNL322C, strain KRE1 (second series), hits give low values 1.01 | S. cerevisiae deletion strains, locus YNL322C, strain KRE1, hits give low values 0.997 | S. cerevisiae deletion strains, locus YNR049C, strain mso1, hits give low values 1.01 | S. cerevisiae deletion strains, locus YNR052C, strain pop2, hits give low values 1.02 | S. cerevisiae deletion strains, locus YOL006C, strain TOP1, hits give low values 0.96 | S. cerevisiae deletion strains, locus YOL012C, strain htz1 1.06 | S. cerevisiae deletion strains, locus YOL147C, strain pex11, hits give low values 1.01 | S. cerevisiae deletion strains, locus YOR001W, strain rrp6, hits give low values 0.986 | S. cerevisiae deletion strains, locus YOR061W, strain CKA2, hits give low values 1.01 | S. cerevisiae deletion strains, locus YOR069W, strain VPS5, hits give low values 1 | S. cerevisiae deletion strains, locus YOR070C, strain gyp1, hits give low values 1.01 | S. cerevisiae deletion strains, locus YOR080W, strain dia2, hits give low values 1.01 | S. cerevisiae deletion strains, locus YOR083W, strain WHI5, hits give low values 0.99 | S. cerevisiae deletion strains, locus YOR106W, strain vam3, hits give low values 1.04 | S. cerevisiae deletion strains, locus YOR136W, strain idh2, hits give low values 1.02 | S. cerevisiae deletion strains, locus YOR144C, strain elg1, hits give low values 1.01 | S. cerevisiae deletion strains, locus YOR184W, strain ser1, hits give low values 1.02 | S. cerevisiae deletion strains, locus YOR231W, strain MKK1, hits give low values 0.97 | S. cerevisiae deletion strains, locus YOR265W, strain rbl2, hits give low values 1 | S. cerevisiae deletion strains, locus YOR270C, strain vph1, hits give low values 1.02 | S. cerevisiae deletion strains, locus YOR290C, strain snf2, hits give low values 1.04 | S. cerevisiae deletion strains, locus YOR316C, strain cot1, hits give low values 1.02 | S. cerevisiae deletion strains, locus YPL051W, strain arl3, hits give low values 1.02 | S. cerevisiae deletion strains, locus YPL078C, strain atp4, hits give low values 1.02 | S. cerevisiae deletion strains, locus YPL106C, strain sse1, hits give low values 1.04 | S. cerevisiae deletion strains, locus YPL240C, strain hsp82, hits give low values 1.01 | S. cerevisiae deletion strains, locus YPL241C, strain CIN2, hits give low values 1 | S. cerevisiae deletion strains, locus YPL256C, strain CLN2, hits give low values 0.936 | S. cerevisiae deletion strains, locus YPR119W, strain clb2, hits give low values 1.01 | S. cerevisiae deletion strains, locus YPR141C, strain kar3, hits give low values 1.01 | S. cerevisiae deletion strains, locus YPR163C, strain tif3, hits give low values 1.01 | S. cerevisiae deletion strains, locus YPR167C, strain met16, hits give low values 1.02 | S. cerevisiae deletion strains, strain wtn01, hits give low values 1.03 | S. cerevisiae strains, strain wild type, hits give low values 0.995
